According to publication doi:10.1101/2023.07.10.548322:

Biological target: alpha-synuclein (aSyn) WT (human, UniProt P37840 1-140)
Assay: RNA Bind-n-Seq
Details: ssRNA

Sequence	binding signal
GGCAGGCUGUGG	41.1 enrichment score
GGGAUGUGUGGG	60.2 enrichment score
UGGGGGAUGGAG	41.1 enrichment score
AGGGGUUUUGGG	43.8 enrichment score
GUGGAUGGCGGG	49.1 enrichment score
AGUGCGGGGGGG	49.1 enrichment score
GGUGGUUUGUGG	43.8 enrichment score
GUGCGGGGGGGC	43.8 enrichment score
GUGGGUGUGGUA	41.1 enrichment score
GGGGGUGGUGUU	49.1 enrichment score
UGGGGUGGGAGU	46.4 enrichment score
CGUGGGGAGUGG	41.1 enrichment score
UGGGAGGGGAGU	43.8 enrichment score
GGGUGUUGGUUG	43.8 enrichment score
GCGGGAUGGGGG	43.8 enrichment score
GGGAAGGUUGUG	43.8 enrichment score
AGUGGGGGGGAG	43.8 enrichment score

Sequence	binding signal
CGGAGGUGGGUG	41.1 enrichment score
UGAGUGGGUGGU	43.8 enrichment score
GGGCAGUGGAGG	54.6 enrichment score
GUGUAGGUGGGG	43.8 enrichment score
GCGGGGGGGCUG	43.8 enrichment score
GGGGGAUGUGGU	46.4 enrichment score
GGGGUGGUGUUG	46.4 enrichment score
UGGGGGGAGAAG	41.1 enrichment score
GGGGGGGGGGUG	49.1 enrichment score
AGUUGGUGGUGG	46.4 enrichment score
GGAGGAGGCGGU	41.1 enrichment score
GGAGGCAGUGGG	41.1 enrichment score
UUGGGUGGAGGG	46.4 enrichment score
GUGUGGCGGAGG	46.4 enrichment score
UGAUGGGGGUGG	43.8 enrichment score
GGCGGGCGGAGG	49.1 enrichment score
